# Giardia killer: kills Giardia lamblia. Giardia lamblia trophozoite viability. activity change, % at 7.66 µM, hits read low. 340,000 tested, 0.15% active. AID 540267; in the data active = activity change below about -80%; inconclusive = between about -30% and that limit;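 note: parasites exposed to compound for two days anaerobically before the ATP read; % is set by controls: 0 for no effect and ±100 for the full control effect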
#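 Giardia trophozoites, 100 cells per well, were exposed to compounds for 48 hrs at 37 deg C under anaerobic conditions; viability was then read as ATP content by bioluminescence after 15-30 min at room temperature.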
# Vif-APOBEC3F blk: blocks the Vif interaction with APOBEC3F | AID 602313 | Potency, µM (top dose mostly 46.1 µM), inactives show top-dose activity, negative = active | 390,000 tested, 0.2% active | HeLa A3F-eYFP + Vif (tagged APOBEC3F with the HIV-1 protein that degrades it), YFP fluorescence increase; note: potency is the fitted concentration of half-maximal effect; % of control where 0% means no effect; nearly all actives have a fitted effect of over 65% in size
#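 HeLa cells stably expressing A3F-eYFP plus Vif, plated and incubated overnight at 37 deg C, then exposed to compounds overnight at 37 deg C. Blocked degradation read as raised yellow fluorescence (Ex 488/Em 500-530).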
# Vif-APOBEC3G blk: blocks the Vif interaction with human APOBEC3G; 410,000 tested, 0.076% active; HeLa A3G-eYFP + Vif (tagged APOBEC3G with the HIV-1 protein that degrades it), YFP fluorescence, overnight; Potency, µM (top dose mostly 46.1 µM), inactives show top-dose activity, negative = active, most hits filed as inhibitors; note: potency is the fitted concentration of half-maximal effect; % is set by controls: 0 for no effect and ±100 for the full control effect; nearly all actives have a fitted effect of over 60% in size
# Target sequence (Q9HC16 whole entry, looked up): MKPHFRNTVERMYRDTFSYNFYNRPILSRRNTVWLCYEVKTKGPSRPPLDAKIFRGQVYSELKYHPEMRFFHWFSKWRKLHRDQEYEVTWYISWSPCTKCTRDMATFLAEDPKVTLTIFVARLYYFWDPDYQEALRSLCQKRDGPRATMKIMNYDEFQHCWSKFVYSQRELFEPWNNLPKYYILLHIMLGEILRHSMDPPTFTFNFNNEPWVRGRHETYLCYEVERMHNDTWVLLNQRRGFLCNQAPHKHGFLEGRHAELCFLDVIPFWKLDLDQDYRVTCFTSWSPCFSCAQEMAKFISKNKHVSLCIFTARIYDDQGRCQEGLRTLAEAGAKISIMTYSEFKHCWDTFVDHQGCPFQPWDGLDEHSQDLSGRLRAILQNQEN
#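 Read-out is eYFP fluorescence (Ex 488/Em 500-530) from Vif-expressing HeLa A3G-eYFP cells; more signal means A3G escaped Vif-mediated degradation. Cells plated overnight, compound pinned in, incubated overnight at 37 deg C.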
# SW480 rerep: inducers of DNA re-replication in SW480 colon cancer cells. SW480 DNA re-replication, Hoechst DNA content imaging, 48 h. Potency, µM (doses to about 46.1 µM), for inactives: top-dose re-replication activation, hits mostly activators. 340,000 tested, 1.8% active. AID 624297; note: potency is the fitted concentration of half-maximal effect; % of control where 0% means no effect; nearly all actives have a fitted effect of over 55% in size
#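 Hoechst fluorescence of nuclei (405 nm excitation, 500-530 nm emission) measured by plate-scanning imager after 48 hr compound exposure at 37 C; re-replication scored as increased number of nuclei with elevated intensity.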
# IL1B secr inh: inflammasome signaling inhibition, IL-1 beta readout | THP-1 LPS/ATP IL-1B secretion, AlphaLISA, 16 h; active compounds read low | activity change, % at 57.5 µM | 360,000 tested, 4.7% active | AID 743279; in the data active = activity change below about -50%; inconclusive = mostly about -30% to -49%; note: % is set by controls: 0 for no effect and ±100 for the full control effect
#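 Secreted IL-1B measured by AlphaLISA bead assay after 16 h compound exposure of THP-1 cells; compounds (final up to 57.5 uM) added 1 h before LPS (250 ng/mL) and ATP (1.25 mM) stimulation; lower signal means less secretion.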
# MCF10A rerep: DNA re-replication induction in MCF 10a cells | MCF 10A DNA re-replication, Hoechst nuclear intensity, 48 h | Potency, µM (doses to about 46.1 µM), for inactives: top-dose activity, positive = re-replication, usual class: activators | 350,000 tested, 2.9% active | AID 624296; note: potency is the fitted concentration of half-maximal effect; % of control where 0% means no effect; nearly all actives have a fitted effect of over 50% in size
# * marks the source's active call; other numbers are inactive results; i = inactive; ? = inconclusive; . = no result shown. Shown are actives, neighbours in structure and some others; about 6.9% of the full set was active somewhere. Unless noted, calls come from the whole dose curve; as a rule, active = well fitted curve in the direction sought with a large enough effect; inconclusive = small, poorly fitted or top-dose-only effect, or another doubt; inactive = no such curve, though single readings can be large; an effect the other way counts as inactive or inconclusive.
SMILES,Giardia killer,Vif-APOBEC3F blk,Vif-APOBEC3G blk,SW480 rerep,IL1B secr inh,MCF10A rerep
CCc1nnc2c(N(C)S(=O)(=O)c3ccc(C)cc3)nc3ccccc3n12,-7,-11%,0%,6%,25,4%
O=C(Cn1cc[n+](Cc2ccccc2)c1)c1ccc([N+](=O)[O-])cc1,-15,-8%,1%,2%,-72*,1%
N#C/C(=C/c1ccc(N2CCCCC2)o1)c1cccc(F)c1,-17,10µM*,?,8.2µM*,-28,7.3µM*
O=S(=O)(Nc1ccc(C(F)(F)F)cc1)c1ccc2c(c1)OCCO2,.,10%,-5%,.,.,.
CCC(C(=O)NC1CCCC1)n1c(-c2ccnc3ccccc23)nc2ccccc21 (centres undefined),.,.,.,.,-59*,.
CCn1c(=NC(=O)c2ccc(S(=O)(=O)N3CCCCC3)cc2)sc2cccc(OC)c21,.,3%,3%,.,.,.
CCN1CSC(=S)N(Cc2ccccc2)C1,-10,-5%,-6%,18µM*,-100*,?
COc1cccc(CNc2nc3c(-c4cccc(C)c4)nnn3c3ccccc23)c1,.,2%,-1%,.,.,.
Cc1cccc(C)c1OCC(N)C(C)C (centres undefined),-15,-2%,0%,-9%,-57*,-34%
Cc1cc(C(=O)O)ccc1-c1ccc(/C=C2\NC(=O)N(Cc3ccc(F)cc3)C2=O)o1,-10,-16%,-4%,9.2µM*,-6,3.7µM*
COc1ccc(C2=NN(C(=O)COC(=O)c3ccc(S(C)(=O)=O)c([N+](=O)[O-])c3)C(c3ccco3)C2)cc1 (centres undefined),-4,17%,?,12µM*,-100*,?
N#C/C(=C\c1cn(-c2ccccc2)nc1-c1cccnc1)c1nnc2n1CCCCC2,34,-4%,2%,2%,-61*,-1%
CC1=NN(C(=O)c2ccc(Cn3nc(C)c([N+](=O)[O-])c3C)cc2)C(O)(C(F)(F)F)C1 (centres undefined),-3,-12%,-2%,16%,6,?
N#Cc1cc2c(nc1SCC(=O)Nc1nccs1)CCCCC2,?,-14%,-16%,13%,5,3.7µM*
Fc1ccc(-c2cc3nc(-c4ccccc4)cc(N4CCN(CCN5CCOCC5)CC4)n3n2)cc1,10,1%,5%,-1%,-74*,-9%
O=C1c2ccccc2C(=O)N1OS(=O)(=O)c1ccc(F)cc1,-28,-13%,0%,3%,-5,4%
COC(=O)C(C)SC1=N/C(=C/c2ccc(-n3cncn3)cc2)C(=O)N1 (centres undefined),4,-4%,1%,?,0,16µM*
O=C1[C@H](Cc2ccccc2)NC/C=C\C[C@H](c2ccco2)N1Cc1ccccc1,.,.,-2%,.,.,.
OC(CN1CCCCC1)c1ccccc1 (centres undefined),.,.,-4%,.,.,.
COc1ccc(/C=N\NC(=O)c2ccc(-c3ccccc3)cc2)c(OC)c1OC,17,2%,-1%,15%,i,-3%
Cc1cc(=O)[nH]c(N=N/C(=N/Nc2ccccc2C)c2ccccc2)n1,-23,5%,-12%,5.2µM*,161,19%
CN(c1ccc(C(=O)Nc2ccc(Cl)cn2)cc1)S(=O)(=O)c1ccccc1,9,0%,-6%,15%,-9,28%
COc1ccc(C(=O)NC2CCSc3ccccc32)cc1S(=O)(=O)N1CCOCC1 (centres undefined),-21,-4%,0%,-4%,3,-1%
CCCCCCC(=O)N(O)C1CC(=O)N(Cc2ccccc2)C1=O (centres undefined),-1,-21%,0%,11%,-87*,-4%
Cc1ccc(NC(=O)/C(C#N)=C\c2ccc(-c3ccc(Cl)cc3)o2)c(C)c1,.,3.2µM*,-6%,.,.,.
SMILES,Giardia killer,Vif-APOBEC3F blk,Vif-APOBEC3G blk,SW480 rerep,IL1B secr inh,MCF10A rerep
CCN(CC)S(=O)(=O)c1cc(-c2nnc(Nc3ccc(OC)c(C(N)=O)c3)c3ccccc23)ccc1C,.,0%,-25%,.,.,.
CN(C)CCCN(C(=O)c1cc(Cl)sc1Cl)c1nc2cc3c(cc2s1)OCO3,6,?,0%,24%,?,?
COc1ccc(S(=O)(=O)NCC2CCCN(Cc3cccc(C(C)=O)c3)C2)cc1 (centres undefined),-14,1%,0%,-1%,-3,?
COc1ccc(C(C(=O)Nc2ccc(C(C)C)cc2)N(Cc2ccco2)C(=O)CC2NC(=O)NC2=O)cc1 (centres undefined),3,0%,-7%,14%,-70*,0%
CC12CCC(C(=O)N3CCC(Cc4ccccc4)CC3)(C(=O)C1=O)C2(C)C (centres undefined),14,-3%,-5%,15%,-102*,13%
Clc1nc(NCc2cccs2)c2[nH]cnc2n1,-3,.,-2%,.,.,.
CO/N=C\CC(=O)Nc1ccc(Oc2ccccc2)cc1,3,2%,?,5.2µM*,81,?
CCC(=O)N1CCc2cc(Br)cc(S(=O)(=O)NCCc3ccccc3)c21,.,1%,2%,.,.,.
COc1ccc(/C=N/NC(=O)c2ccccc2Cl)cc1CSc1nc2ccccc2s1,12,-6%,?,5.8µM*,50,0.82µM*
CCOC(=O)N1CCN(S(=O)(=O)c2ccc(C(=O)NNc3nc4c(C)cccc4s3)cc2)CC1,11,0%,-10%,?,86,?
Cc1cc(C(C)(C)C)cc(C)c1S(=O)(=O)N1CC(=O)Nc2ccccc21,10,5%,-5%,?,-63*,18µM*
CCc1ccc(S(=O)(=O)c2c(C(=O)c3ccc(C)c(C)c3)cnc3ccccc23)cc1,.,-8%,-8%,.,.,.
CCCC(=NCCc1c(C)[nH]c2ccccc12)C1=C(O)CC(c2ccccc2)CC1=O (centres undefined),1,0%,?,6.5µM*,7,1.5µM*
CCOc1ccc(N(CC(=O)NC2CCCC2)C(=O)CCC(=O)Nc2nccs2)cc1,?,-1%,0%,1%,-52*,1%
Cc1cccc(CNC(=O)c2ccc(NC(=O)N3CCSc4ccccc43)cc2)c1,.,3%,2%,.,.,.
CC(=O)Nc1ccc(C2=NNC(=Nc3cccc(S(=O)(=O)N(C)C)c3)SC2)cc1,25,-21%,-9%,-54%,-79*,?
COc1ccc(CCNC(=O)CSc2n[nH]c(-c3ccccc3Cl)n2)cc1OC,.,0%,3%,.,.,.
CCCCCCCCN1[C@@H](CC(=O)OC)c2ccc(/C=C/C(=O)OC)cc2S1(=O)=O,.,.,-2%,.,.,.
O=C(C[N+]1(CCO)CCOCC1)c1cccs1,.,.,-1%,.,.,.
C[C@@H]1CCC(=O)N(CC[C@H](Sc2ccc(Br)cc2)c2ccccc2)CC1,?,-7%,-17%,16%,-71*,-33%
